Measured values published in PubChem BioAssay (Tox21).
“And” between values parts separate entries of the source, which are not always exact repeats. Equal entries are not always repeated. Inconclusive results are not listed. A call without a number means that no potency is given here. Where a structure was tested more than once in an assay, its records may differ in their call. The source made the active and inactive calls. Unless noted, calls follow the shape of the dose curve; as a rule, active = well fitted curve in the direction sought with a large enough effect in the repeat runs; inconclusive = weak or mixed curves; inactive = no such curve, though single readings can be large; an effect the other way counts as inactive or inconclusive.

Assays:
[1] = qHTS assay to identify aromatase inhibitors - cell viability counter screen (AID 743084);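 also: cells stimulated with testosterone during compound exposure; nearly all actives have a fitted effect of over 55% in size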; also: potency is read from the fitted curve at half-maximal effect
[2] = molecular target: Aryl hydrocarbon receptor (Homo sapiens) (UniProt P35869); experiment: qHTS assay to identify small molecule that activate the aryl hydrocarbon receptor (AhR) signaling pathway (AID 743085); also: nearly all actives have a fitted effect of over 15% in size; also: potency is read from the fitted curve at half-maximal effect;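 as to activation: HG2L7.5c1 human HepG2 liver cells with stably integrated DRE-driven firefly reporter; series mostly up to about 70 µM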
Chain of Aryl hydrocarbon receptor (Homo sapiens) (P35869 whole entry, looked up): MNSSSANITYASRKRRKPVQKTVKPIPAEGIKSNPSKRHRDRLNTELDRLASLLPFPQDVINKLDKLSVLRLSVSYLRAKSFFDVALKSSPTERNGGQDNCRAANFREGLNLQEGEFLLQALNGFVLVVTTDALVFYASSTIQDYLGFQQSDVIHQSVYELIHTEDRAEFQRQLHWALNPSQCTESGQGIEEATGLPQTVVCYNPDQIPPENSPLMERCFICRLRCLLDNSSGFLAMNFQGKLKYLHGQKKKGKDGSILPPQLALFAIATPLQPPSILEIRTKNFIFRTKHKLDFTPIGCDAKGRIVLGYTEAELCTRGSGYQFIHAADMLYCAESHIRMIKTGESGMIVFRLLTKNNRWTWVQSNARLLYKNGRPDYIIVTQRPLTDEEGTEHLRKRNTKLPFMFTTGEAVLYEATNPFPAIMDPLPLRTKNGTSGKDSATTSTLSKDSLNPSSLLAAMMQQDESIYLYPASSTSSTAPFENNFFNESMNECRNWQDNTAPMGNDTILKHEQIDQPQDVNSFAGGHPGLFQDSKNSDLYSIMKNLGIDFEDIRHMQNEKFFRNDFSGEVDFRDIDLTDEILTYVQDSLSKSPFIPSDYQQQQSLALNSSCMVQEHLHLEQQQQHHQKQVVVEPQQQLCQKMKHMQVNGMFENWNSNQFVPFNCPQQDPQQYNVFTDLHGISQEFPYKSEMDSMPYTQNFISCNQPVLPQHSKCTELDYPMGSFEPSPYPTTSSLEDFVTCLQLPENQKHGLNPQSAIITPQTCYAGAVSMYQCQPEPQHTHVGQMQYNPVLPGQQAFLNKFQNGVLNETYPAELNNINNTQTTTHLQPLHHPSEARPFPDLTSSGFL
Procedure, shortened: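 HepG2 cells stably carrying a 20-DRE firefly luciferase reporter (HG2L7.5c1) treated with compound for 24 hr at 37C. Luciferase read by ONE-Glo luminescence, with CellTiter-Fluor viability read first.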

[3] = qHTS assay to identify small molecule that activate the aryl hydrocarbon receptor (AhR) signaling pathway - cell viability counter screen (AID 743086); also: nearly all actives have a fitted effect of over 45% in size; also: potency is read from the fitted curve at half-maximal effect
Procedure, shortened: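 HepG2-AhR-luc (HG2L7.5c1) cells, 4000/well, treated 24 h at 37 C with compound; viability measured as CellTiter-Fluor fluorescence after 30 min in the same wells as the luciferase read.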

[4] = molecular target: Peroxisome proliferator-activated receptor gamma (Homo sapiens) (UniProt P37231); experiment: qHTS assay to identify small molecule agonists of the peroxisome proliferator-activated receptor gamma (PPARg) signaling pathway (AID 743094; active = well fitted activation curve with a large enough effect in the signal ratio in the repeat runs, not every such curve was filed as active; the % refers to the signal ratio)
Chain of Peroxisome proliferator-activated receptor gamma (Homo sapiens) (P37231 whole entry, looked up): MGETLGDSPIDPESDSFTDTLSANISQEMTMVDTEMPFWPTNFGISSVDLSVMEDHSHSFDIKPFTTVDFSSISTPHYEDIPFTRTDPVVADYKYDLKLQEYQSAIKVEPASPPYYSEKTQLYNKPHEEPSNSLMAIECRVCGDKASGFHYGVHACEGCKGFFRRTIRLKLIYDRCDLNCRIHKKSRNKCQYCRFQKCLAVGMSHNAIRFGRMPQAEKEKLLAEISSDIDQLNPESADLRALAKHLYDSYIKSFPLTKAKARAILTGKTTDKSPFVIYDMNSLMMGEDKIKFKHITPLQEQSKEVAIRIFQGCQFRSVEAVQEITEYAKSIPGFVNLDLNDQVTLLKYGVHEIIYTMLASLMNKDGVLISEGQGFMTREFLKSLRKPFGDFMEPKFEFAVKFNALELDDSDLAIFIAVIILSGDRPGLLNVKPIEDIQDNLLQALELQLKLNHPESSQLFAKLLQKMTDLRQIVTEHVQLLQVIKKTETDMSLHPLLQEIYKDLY
Procedure, shortened: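 Reporter activation was scored by fluorescence of cleaved LiveBLAzer B/G substrate (1 h, room temperature) in PPARg-bla HEK293H cells previously treated 17 h at 37C with DMSO-dissolved compounds.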

[5] = molecular target: Peroxisome proliferator-activated receptor gamma (Homo sapiens) (UniProt P37231); experiment: qHTS assay to identify small molecule antagonists of the peroxisome proliferator-activated receptor gamma (PPARg) signaling pathway (AID 743191; calls by dose curve; also: series mostly up to about 63 µM; nearly all actives have a fitted effect of over 30% in size)
Procedure, shortened: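 GeneBLAzer PPARg UAS-bla HEK293H cells, 5 h post-plating, exposed to compounds 17 h at 37C. LiveBLAzer B/G FRET substrate added for 1 h at room temperature; beta-lactamase reporter read by fluorescence intensity.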

[6] = qHTS assay to identify small molecule antagonists of the peroxisome proliferator-activated receptor gamma (PPARg) signaling pathway - cell viability counter screen (AID 743194); also: nearly all actives have a fitted effect of over 55% in size
Procedure, shortened: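 Cytotoxicity counter screen in PPARg-bla HEK293H cells, same wells as reporter assay. Compounds plus 50 nM rosiglitazone (final) for 17 h at 37 C, then viability read by CellTiter-Glo luminescence.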

[7] = qHTS assay for small molecule agonists of the antioxidant response element (ARE) signaling pathway (AID 743202; active = well fitted activation curve with a large enough effect in the signal ratio in the repeat runs, not every such curve was filed as active; the % refers to the signal ratio; also: potency is read from the fitted curve at half-maximal effect)
Procedure, shortened: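 HepG2 ARE-bla reporter line, 2,000 cells/well; 5 h preincubation 37 C/5% CO2; compound (DMSO) 16 h 37 C; B/G FRET substrate 2 h RT; fluorescence intensity.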

[8] = qHTS assay for small molecule agonists of the antioxidant response element (ARE) signaling pathway - cell viability counter screen (AID 743203; calls by dose curve; also: nearly all actives have a fitted effect of over 55% in size)
Procedure, shortened: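 Viability counter screen: stably transfected ARE-bla HepG2 line, 16 hrs compound exposure at 37C/5% CO2, ATP-based CellTiter-Glo luminescence measured in the reporter wells.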

[9] = qHTS assay for small molecule activators of the heat shock response signaling pathway - cell viability counter screen (AID 743209); also: nearly all actives have a fitted effect of over 50% in size
Procedure, shortened: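 Viability of HSE-bla HeLa cells is measured with CellTiter-Glo in the wells already used for the reporter read. Compound exposure lasts 5 h at 37 C, and luminescence is read after 30 min at room temperature.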

[10] = qHTS assay for small molecule activators of the heat shock response signaling pathway (AID 743210; active = well fitted activation curve with a large enough effect in the signal ratio in the repeat runs, with a control signal flat, not every such curve was filed as active; the % refers to the signal ratio;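 also: HeLa cells with beta-lactamase reporter driven by heat shock elements; series mostly up to about 63 µM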)
Procedure, shortened: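 Beta-lactamase reporter read-out: FRET substrate fluorescence after 2.5 h at RT, following 5 h compound treatment at 37 C of HeLa cells carrying HSE-driven bla reporter; quantitative HTS format.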

| SMILES | Potency [1] | Potency [2] | Potency [3] | Potency [4] | Potency [5] | Potency [6] | Potency [7] | Potency [8] | Potency [9] | outcome [10] | activation [7] |
| --- | --- | --- | --- | --- | --- | --- | --- | --- | --- | --- | --- |
| CCCCCCCC(=O)OCC(COC(=O)CCCCCCC)OC(=O)CCCCCCC | inactive | inactive | inactive | inactive | inactive | inactive | inactive | inactive | inactive |  |  |
| Cc1cccc(C)c1 | inactive | inactive | inactive | inactive | inactive | inactive | inactive | inactive | inactive |  |  |
| CN(N=O)C(=O)N[C@@H]1[C@@H](O)[C@H](O)[C@@H](CO)O[C@@H]1O | inactive | inactive | inactive | inactive | inactive | inactive | inactive | inactive | inactive |  |  |
| CS(=O)(=O)OCCCCOS(C)(=O)=O | inactive | inactive | inactive | inactive | inactive | inactive | inactive | inactive | inactive |  |  |
| NC(=O)c1cccnc1 | inactive | inactive | inactive | inactive | inactive | inactive | inactive | inactive | inactive |  |  |
| O=c1[nH]cc(F)c(=O)[nH]1 | inactive | inactive | inactive | inactive | inactive | inactive | inactive | inactive | inactive |  |  |
| C[C@](N)(Cc1ccc(O)c(O)c1)C(=O)O | inactive | inactive | inactive | inactive | inactive | inactive | inactive | inactive | inactive |  |  |
| CCCc1cc(=O)[nH]c(=S)[nH]1 | inactive | inactive | inactive | inactive | inactive | inactive | inactive | inactive | inactive |  |  |
| CN(C)CCOC(C)(c1ccccc1)c1ccccn1 (centres undefined) | inactive | inactive | inactive | inactive | inactive | inactive | inactive | inactive | inactive |  |  |
| Nc1c2c(nc3ccccc13)CCCC2 | inactive | 4.86 µM (active) and 61.1 µM (active) | inactive | inactive | inactive | inactive | inactive | inactive | inactive |  |  |
| F[B-](F)(F)F | inactive | inactive | inactive | inactive | inactive | inactive | inactive and 27.6 µM (active) | inactive | inactive |  |  |
| CC12CCC(CC1)C(C)(C)O2 | inactive | inactive | inactive | inactive | inactive | inactive | inactive | inactive | inactive |  |  |
| NC(CO)(CO)CO | inactive | inactive | inactive | inactive | inactive | inactive | inactive | inactive | inactive |  |  |
| CC1(C)O[C@@H]2C[C@H]3[C@@H]4CCC5=CC(=O)C=C[C@]5(C)[C@@]4(F)[C@@H](O)C[C@]3(C)[C@]2(C(=O)CO)O1 | inactive | inactive | inactive | inactive | inactive | inactive | inactive | inactive | inactive |  |  |
| O=c1[nH]cnc2c1ncn2[C@H]1CC[C@@H](CO)O1 | inactive | inactive | inactive | inactive | inactive | inactive | inactive | inactive | inactive |  |  |
| O=C(O)c1ccccc1 | inactive | inactive | inactive | inactive | inactive | inactive | inactive | inactive | inactive |  |  |
| Cc1cn([C@H]2C=C[C@@H](CO)O2)c(=O)[nH]c1=O | inactive | inactive | inactive | inactive | inactive | inactive | inactive | inactive | inactive | inactive |  |
| O=C(O)CC(O)C(=O)O (centres undefined) | inactive | inactive | inactive | inactive | inactive | inactive | inactive | inactive | inactive |  |  |
| CCCCC1(COC(=O)CCC(=O)O)C(=O)N(c2ccccc2)N(c2ccccc2)C1=O | inactive | inactive | inactive | inactive | inactive | inactive | inactive | inactive | inactive |  |  |

| SMILES | Potency [1] | Potency [2] | Potency [3] | Potency [4] | Potency [5] | Potency [6] | Potency [7] | Potency [8] | Potency [9] | outcome [10] | activation [7] |
| --- | --- | --- | --- | --- | --- | --- | --- | --- | --- | --- | --- |
| NC1CCCCC1 | inactive | 30.8 µM (active) and inactive | inactive | inactive | inactive | inactive | inactive | inactive | inactive |  |  |
| NS(=O)(=O)c1cc2c(cc1Cl)NCNS2(=O)=O | inactive | inactive | inactive | inactive | inactive | inactive | inactive | inactive | inactive |  |  |
| CC(=O)CCC(=O)O | inactive | inactive | inactive | inactive | inactive | inactive | inactive | inactive | inactive |  |  |
| O=C1O[C@H]([C@@H](O)CO)C(O)=C1O | inactive | inactive | inactive | inactive | inactive | inactive | inactive | inactive | inactive |  |  |
| CCCCNC(=O)NS(=O)(=O)c1ccc(C)cc1 | inactive | inactive | inactive | inactive | inactive | inactive | inactive | inactive | inactive |  |  |
| CC(O)(P(=O)(O)O)P(=O)(O)O | inactive | inactive and 15.4 µM (active) | inactive | inactive | inactive | inactive | inactive | inactive | inactive |  |  |
| CN1CCC[C@H]1c1cccnc1 | inactive | inactive | inactive | inactive | inactive | inactive | inactive | inactive | inactive |  |  |
| O=C1NC(=O)C(c2ccccc2)(c2ccccc2)N1 | inactive | inactive | inactive | inactive | inactive | inactive | inactive | inactive | inactive |  |  |
| Cc1ncc([N+](=O)[O-])n1CCO | inactive | inactive | inactive | inactive | inactive | inactive | inactive | inactive | inactive |  |  |
| CC1(C)S[C@@H]2[C@H](NC(=O)[C@H](N)c3ccccc3)C(=O)N2[C@H]1C(=O)O | inactive | inactive | inactive | inactive | inactive | inactive | inactive | inactive | inactive |  |  |
| CNNCc1ccc(C(=O)NC(C)C)cc1 | inactive | inactive | inactive |  |  | inactive | inactive | inactive | inactive |  |  |
| CC(C)C(=O)Nc1ccc([N+](=O)[O-])c(C(F)(F)F)c1 | inactive | inactive | inactive | inactive | inactive | inactive | 19.3 µM (active) and 23.7 µM (active) | inactive | inactive | inactive |  |
| CC(=O)C(=O)O | inactive | inactive | inactive | inactive | inactive | inactive | inactive | inactive | inactive | inactive |  |
| Cn1c(=O)c2c(ncn2C)n(C)c1=O | inactive and 55.1 µM (active) | inactive | inactive and 69.4 µM (active) |  |  | inactive | inactive | inactive | inactive |  |  |
| C/C=C/C=C/C(=O)O | inactive | inactive | inactive |  |  | inactive |  | inactive | inactive |  | 7.69% [at 8.36 µM] (inactive) |
| C=CCc1ccc(O)c(OC)c1 | inactive | inactive | inactive | inactive |  | inactive | inactive | inactive | inactive |  |  |
| Cc1cc(C)nc(NS(=O)(=O)c2ccc(N)cc2)n1 | inactive | inactive | inactive | inactive | inactive | inactive | inactive | inactive | inactive | inactive |  |
| CCN(CC)C(=O)c1cccc(C)c1 | inactive | inactive and 60.5 µM (active) | inactive | inactive |  | inactive | inactive | inactive | inactive |  |  |
